Compounds without any hit were thinned out: in the full panel of roughly 79,000, 15% have a hit. Calls of active or inactive are those of the source. No stated cut-off is given here; in the data, active means growth inhibition above about 70%; inactive means the rest.
Tests used:
[1] = NCI Yeast Anticancer Drug Screen. Data for the rad50 strain (AID 155);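 further: 0% = growth of vehicle-only cultures of the same strain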; conditions: S. cerevisiae rad50 strain growth inhibition; at 50.0 µM; hits give high values
Outline: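 Cells are treated with compound, grown, and their growth is then scored against vehicle-only cultures of the same repair-deficient yeast strain.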

[2] = NCI Yeast Anticancer Drug Screen. Data for the mec2-1 strain (AID 157); conditions: S. cerevisiae mec2-1 strain, at 50.0 µM, hits give high values
Outline: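 Test agents were screened against the mec2-1 yeast strain, with defined DNA repair or cell cycle alteration. Growth was scored as inhibition against vehicle-only controls.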

[3] = NCI Yeast Anticancer Drug Screen. Data for the sgs1 mgt1 strain (AID 161);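 further: 0% = growth of cultures given vehicle only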; conditions: S. cerevisiae sgs1 mgt1 strain, at 50.0 µM, hits give high values
Outline: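 Read-out: growth inhibition vs vehicle controls. Cells: mutant yeast strain deficient in DNA damage repair.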

[4] = NCI Yeast Anticancer Drug Screen. Data for the cln2 rad14 strain (AID 165);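 further: 0% = growth equal to vehicle treated cultures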; conditions: S. cerevisiae cln2 rad14 strain, at 50.0 µM, hits give high values
Outline: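 Growth of compound-exposed yeast (cln2 rad14 genotype) measured and expressed as inhibition relative to vehicle.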

[5] = NCI Yeast Anticancer Drug Screen. Data for the bub3 strain (AID 167); conditions: S. cerevisiae bub3 mutant strain, at 50.0 µM, hits give high values
Outline: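 Part of a panel of yeast mutants defective in DNA damage repair or cell cycle regulation. Each strain is grown with compound, and inhibition is calculated relative to solvent-treated cultures.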

[6] = NCI Yeast Anticancer Drug Screen. Data for the mlh1 rad18 strain (AID 175); conditions: S. cerevisiae mlh1 rad18 strain growth inhibition; at 50.0 µM; hits give high values
Outline: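 In this whole-cell yeast screen, a strain with altered DNA damage repair is challenged with compound, and its growth is measured against matched vehicle-treated controls.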

Measured: growth inhibition

O=[N+]([O-])c1ccc(N=Nc2c(O)c3ccccc3c3ccccc23)c([N+](=O)[O-])c1
inactive: [1] 46.6% | [2] 10.3% | [3] 27.9% | [4] 25.9% | [5] 6.1% | [6] 23.2%

CCN(CC)CCSc1ccnc2cc(Cl)ccc12
inactive: [1] 16.3% | [2] 23.1% | [3] 52.8% | [4] 47.5% | [5] 36% | [6] 21.8%

COc1cc(C(=O)Nc2c3ccccc3nc3ccccc23)cc(OC)c1OC
inactive: [1] -19.9% | [2] -4.55% | [3] 7.8% | [4] -23.6% | [5] -3.3% | [6] -14.6%

N#CC1(C#N)CC1(C#N)C#N
inactive: [1] 7.9% | [2] 16.4% | [3] -1.75% | [4] 27.1% | [5] 12.7% | [6] 15.2%

CCOC(=O)C(C)=P(c1ccccc1)(c1ccccc1)c1ccccc1
inactive: [1] -1.6% | [2] -5.8% | [3] -1% | [4] -39.2% | [5] -0.7% | [6] -11.3%

NC(=O)c1csc(NC2OC(CO)C(O)C(O)C2O)n1 (configuration not stated)
inactive: [1] 23.1% | [2] -8.8% | [3] 0.05% | [4] 14.8% | [5] -0.25% | [6] -0.05%

O=C(O)CC1=C(c2ccccc2)C(O)(c2ccccc2)CC1=O (configuration not stated)
inactive: [1] 4.75% | [2] 15.3% | [3] 7.05% | [4] -27.9% | [5] 11.2% | [6] -11.1%

Cc1cc(C)c(NC(=O)CC#N)cc1C
inactive: [1] -5% | [2] -12.6% | [3] -17.4% | [4] -51.4% | [5] -1.35% | [6] -6.6%

COc1ccc(C2C(C)C(=O)C(C)C(c3ccc(OC)cc3)N2N=O)cc1 (configuration not stated)
inactive: [1] 3.15% | [2] 6.4% | [3] 15.6% | [4] -1.2% | [5] 26.6% | [6] 32.8%

OCCCNCc1ccncc1
inactive: [1] 22.8% | [2] -15.8% | [3] -14.6% | [4] 33.5% | [5] -16.2% | [6] -3.55%

CCCOC1NC(=O)Oc2ccccc21 (configuration not stated)
inactive: [1] -14.8% | [2] -6.1% | [3] -0.9% | [4] -30.4% | [5] -1.55% | [6] 13.8%

Cc1ccc2c(c1)OC(=O)CC2
inactive: [1] 10.3% | [2] -9.65% | [3] -3.25% | [4] -18.8% | [5] -4.1% | [6] -4.3%

C1C[OH+]CC[OH+]CCNCC[OH+]CC[OH+]CCN1.Cl.[Cl-].[Pt+4]
inactive: [1] 8.7% | [2] -9.3% | [3] 6.25% | [4] 10.4% | [5] -3.65% | [6] 7%

NC(=O)C(=O)C1CCC2=C(Sc3ccccc3N2)C1=O (configuration not stated)
inactive: [1] 39.5% | [2] -5.4% | [3] -6.35% | [4] 30.1% | [5] 34% | [6] 4.5%

c1cc(N2CCOCC2)ccc1Cc1ccc(N2CCOCC2)cc1
inactive: [1] -13.2% | [2] 0.9% | [3] -4.1% | [4] 0.45% | [5] -17.6% | [6] -13.1%

COC(=O)C(C(=O)OC)C(Br)(OC(C)=O)OC(C)=O
inactive: [1] -8.95% | [2] 8.2% | [3] 4.55% | [4] 6.65% | [5] 11.1% | [6] -3.35%

CCCCC(=O)N[C@H]1C[C@H]2CC[C@@]1(C)C2(C)C
inactive: [1] -23.2% | [2] 7.5% | [3] -16.6% | [4] -4.05% | [5] 10.9% | [6] -11.8%

Cc1cc(C)c(S(=O)(=O)ONC(=O)OC(C)(C)C)c(C)c1
inactive: [1] 11.8% | [2] -3.9% | [3] -4% | [4] 4.9% | [5] 11.2% | [6] -8.1%

C(=C/c1ccc2c(c1)OCO2)/c1ccccc1
inactive: [1] -16.1% | [2] 10.3% | [3] 12.2% | [4] -2.85% | [5] 11% | [6] 2.9%

COc1ccc2cc(CC(=O)c3ccccc3)ccc2c1
inactive: [1] -24.2% | [2] -6.95% | [3] -11.2% | [4] -37.8% | [5] -17.1% | [6] -3.5%

CCOC(=O)c1cnc(=S)n(CCC(C)C)c1N
inactive: [1] -11.2% | [2] 8.25% | [3] 12.7% | [4] -40.5% | [5] 2.9% | [6] 4.95%

Cc1nn(C(=O)CC(=O)Nc2ccccc2Cl)c(C)c1N=Nc1ccccc1F
inactive: [1] -13.7% | [2] 4% | [3] -27.6% | [4] 21.9% | [5] 2.7% | [6] -14.6%

O=C1NC(N(Cc2ccccc2)Cc2ccccc2)=NC1(c1ccccc1)c1ccccc1
inactive: [1] 16.2% | [2] 2.85% | [3] 23.2% | [4] 7.45% | [5] 5.9% | [6] 20.6%

CC(=O)c1c[nH]c(=O)c2cc3c(cc12)OCO3
inactive: [1] -42.8% | [2] -14.1% | [3] -7.85% | [4] -10.4% | [5] 12.8% | [6] -8.3%

CC(C)COS(=O)(=O)O
inactive: [1] 19.2% | [2] 6.65% | [3] 20% | [4] 24.9% | [5] 15.2% | [6] 27.1%

CSCCCS/C1=C/CCCCCCCCCC1
inactive: [1] -1.85% | [2] 11% | [3] -21.9% | [4] 14.8% | [5] -9.35% | [6] -38.6%

NC(=O)CCBr
inactive: [1] -15.3% | [2] 20.2% | [3] -5.45% | [4] -20.4% | [5] 1.3% | [6] -29.1%

CCCCC(=O)N1SC(NC(=O)OC)=Nc2ccccc21
active: [5] 92.4% | [6] 76.2%
inactive: [1] 61% | [2] 42.4% | [3] 61.8% | [4] 67.2%

CC1(C)CN2C(c3ccccc3)=NN(c3ccccc3)C2(C)C1 (configuration not stated)
inactive: [1] -5.85% | [2] -18.4% | [3] 20.9% | [4] -23.1% | [5] 50.4% | [6] 6.15%

CN(C)CCSC(=Nc1ccccc1)N1CCCCC1
inactive: [1] -32.8% | [2] 1.7% | [3] -9.5% | [4] 30.9% | [5] 8.15% | [6] -9.6%

NC(=O)C1=Cc2cccn2-c2ccccc2S1
inactive: [1] 3.45% | [2] -2.1% | [3] -2.75% | [4] -16.6% | [5] 2.1% | [6] 0.8%

Cc1ccc(S(=O)CC(Cl)c2ccccc2)cc1 (configuration not stated)
inactive: [1] -26.6% | [2] 4.2% | [3] 13.2% | [4] 56% | [5] 14.3% | [6] 21.1%

Oc1ccccc1/C=N\c1nccs1
inactive: [1] 10.7% | [2] 19.2% | [3] 18.6% | [4] 12.4% | [5] 23.8% | [6] 13.2%

N#Cc1cn(C2OC(CO)C3OC32)c2ncnc(NC(=O)c3ccccc3)c12 (configuration not stated)
inactive: [1] 28.9% | [2] 9.1% | [3] 14.7% | [4] 10.3% | [5] -4% | [6] 15.5%

Nc1cc(Nc2ccc(Cl)[nH]c2=S)nc(N)n1
inactive: [1] 31.1% | [2] 13.8% | [3] 11.5% | [4] 20.6% | [5] 18.4% | [6] 15.2%

Cc1nc(N)[nH]c(=O)c1Cc1ccc(Cl)cc1Cl
inactive: [1] -1.65% | [2] -1.15% | [3] -5.7% | [4] -44.4% | [5] -12.6% | [6] 8.55%

O=C1NC(=O)C(F)[CH]([Ge](=[O])[O][Ge](=[O])[CH]2NC(=O)NC(=O)C2F)N1 (configuration not stated)
inactive: [1] -7.45% | [2] -8.85% | [3] 0.2% | [4] -7.35% | [5] 0.7% | [6] -17.9%
